# According to publication PMC7862700, “An all-to-all approach to the identification of sequence-specific readers for epigenetic DNA modifications on cytosine”:
# What was measured:
# Assay in all cases: DAPPL (digital affinity profiling via proximity ligation, sequencing); 10 mM Tris-HCl pH 7.5, 50 mM NaCl, 1 mM DTT, 4% glycerol, room temperature, 30 min; GST-TFs on glutathione beads, 16-mer random dsDNA library, 0.1% formaldehyde crosslink after washing; high values mean tight binding
# FEV = molecular target: T1, FEV (Homo sapiens, UniProt Q99581 1-238); conditions: protein: recombinant; tags: N-terminal GST; dsDNA, one strand shown
# T1 sequence: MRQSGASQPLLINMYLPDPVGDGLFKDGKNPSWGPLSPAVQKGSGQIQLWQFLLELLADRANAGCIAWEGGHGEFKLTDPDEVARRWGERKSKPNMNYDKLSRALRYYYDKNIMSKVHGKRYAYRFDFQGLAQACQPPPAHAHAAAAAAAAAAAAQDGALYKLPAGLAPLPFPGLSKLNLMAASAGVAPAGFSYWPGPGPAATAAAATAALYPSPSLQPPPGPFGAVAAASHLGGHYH
# Outline: (§1)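 Human transcription factors were made in yeast as GST fusions, captured on glutathione beads and barcoded with DNA. With a tag-only sample included, the pool was incubated with 200 nmole of a random double-stranded 16-mer DNA library in Tris/NaCl/DTT/glycerol buffer at room temperature for 30 min, then crosslinked with 0.1% formaldehyde after washing, ligated by proximity, amplified and sequenced. For binding signal, each hexamer's read frequency for a factor is divided by its frequency for the tag-only sample.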
# ETV5 = ETV5 (Homo sapiens, UniProt P41161 1-510); conditions: protein: recombinant; tags: N-terminal GST; dsDNA, one strand shown
# Chain of ETV5 (P41161 whole entry): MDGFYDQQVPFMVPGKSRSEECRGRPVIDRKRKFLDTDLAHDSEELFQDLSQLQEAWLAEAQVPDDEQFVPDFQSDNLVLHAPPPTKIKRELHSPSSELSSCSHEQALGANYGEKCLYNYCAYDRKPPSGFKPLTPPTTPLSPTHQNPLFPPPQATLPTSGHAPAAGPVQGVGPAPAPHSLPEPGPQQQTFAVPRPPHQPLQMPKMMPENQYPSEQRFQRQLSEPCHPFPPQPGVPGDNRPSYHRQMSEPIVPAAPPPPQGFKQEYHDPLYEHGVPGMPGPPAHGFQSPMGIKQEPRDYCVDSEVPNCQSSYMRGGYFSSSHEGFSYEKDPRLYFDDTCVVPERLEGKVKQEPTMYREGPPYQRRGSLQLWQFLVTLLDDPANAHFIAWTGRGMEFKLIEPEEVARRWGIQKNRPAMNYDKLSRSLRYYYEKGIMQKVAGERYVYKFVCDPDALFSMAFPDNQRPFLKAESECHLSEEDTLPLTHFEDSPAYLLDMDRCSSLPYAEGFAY
# Outline: as §1
# HSF1 = HSF1 (Homo sapiens, UniProt Q00613 1-529); conditions: protein: recombinant; tags: N-terminal GST; chain copies: 3; dsDNA, one strand shown
# Chain of HSF1 (Q00613 whole entry): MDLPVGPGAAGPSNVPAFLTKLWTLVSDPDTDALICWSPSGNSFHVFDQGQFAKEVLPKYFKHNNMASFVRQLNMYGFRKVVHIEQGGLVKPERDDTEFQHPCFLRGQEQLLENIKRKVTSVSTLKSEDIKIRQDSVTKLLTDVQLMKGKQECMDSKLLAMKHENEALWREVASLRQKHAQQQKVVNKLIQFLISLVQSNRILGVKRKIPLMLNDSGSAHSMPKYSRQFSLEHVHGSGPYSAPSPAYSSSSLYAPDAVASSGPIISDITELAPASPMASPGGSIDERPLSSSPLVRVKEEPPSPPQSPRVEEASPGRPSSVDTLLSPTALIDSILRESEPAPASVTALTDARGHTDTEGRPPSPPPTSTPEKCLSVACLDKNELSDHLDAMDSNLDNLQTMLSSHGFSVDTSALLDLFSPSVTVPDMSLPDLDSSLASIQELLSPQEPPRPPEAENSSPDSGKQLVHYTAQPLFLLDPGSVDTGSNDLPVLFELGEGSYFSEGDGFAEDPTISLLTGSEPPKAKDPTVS
# Outline: as §1
# SPIC = molecular target: T2, SPIC (Homo sapiens, UniProt Q8N5J4 1-248); conditions: protein: recombinant; tags: N-terminal GST; dsDNA, one strand shown
# T2 sequence: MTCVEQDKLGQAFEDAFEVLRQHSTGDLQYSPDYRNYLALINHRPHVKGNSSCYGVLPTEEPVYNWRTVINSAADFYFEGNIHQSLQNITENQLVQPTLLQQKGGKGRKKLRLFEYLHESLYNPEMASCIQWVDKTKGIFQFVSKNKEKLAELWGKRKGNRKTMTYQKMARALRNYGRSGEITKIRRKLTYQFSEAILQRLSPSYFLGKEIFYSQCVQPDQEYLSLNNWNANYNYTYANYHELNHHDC
# Outline: as §1
# ELF4 = ELF4 (Homo sapiens, UniProt Q99607 1-663); conditions: protein: recombinant; tags: N-terminal GST; dsDNA, one strand shown
# Chain of ELF4 (Q99607 whole entry): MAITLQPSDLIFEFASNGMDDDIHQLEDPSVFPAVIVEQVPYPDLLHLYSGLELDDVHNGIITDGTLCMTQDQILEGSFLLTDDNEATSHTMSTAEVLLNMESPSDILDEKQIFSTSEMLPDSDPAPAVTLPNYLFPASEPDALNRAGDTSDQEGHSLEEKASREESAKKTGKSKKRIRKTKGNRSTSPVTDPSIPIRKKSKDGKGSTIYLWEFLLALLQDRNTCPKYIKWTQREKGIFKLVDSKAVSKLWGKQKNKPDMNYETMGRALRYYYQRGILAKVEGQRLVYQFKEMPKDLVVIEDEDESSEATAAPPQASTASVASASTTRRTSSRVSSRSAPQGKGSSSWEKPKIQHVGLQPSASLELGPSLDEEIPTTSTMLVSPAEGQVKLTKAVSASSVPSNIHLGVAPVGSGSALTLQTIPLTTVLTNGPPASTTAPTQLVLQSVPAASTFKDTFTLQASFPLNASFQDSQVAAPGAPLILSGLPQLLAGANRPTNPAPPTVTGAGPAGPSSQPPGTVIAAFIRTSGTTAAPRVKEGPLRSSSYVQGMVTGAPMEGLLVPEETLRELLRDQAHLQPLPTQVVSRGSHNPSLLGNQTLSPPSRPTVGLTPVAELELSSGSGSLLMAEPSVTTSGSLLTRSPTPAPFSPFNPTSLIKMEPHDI
# Outline: as §1
# ELK4 = molecular target: T3, ELK4 (Homo sapiens, UniProt P28324-2 1-405); conditions: protein: recombinant; tags: N-terminal GST; dsDNA, one strand shown
# T3 sequence: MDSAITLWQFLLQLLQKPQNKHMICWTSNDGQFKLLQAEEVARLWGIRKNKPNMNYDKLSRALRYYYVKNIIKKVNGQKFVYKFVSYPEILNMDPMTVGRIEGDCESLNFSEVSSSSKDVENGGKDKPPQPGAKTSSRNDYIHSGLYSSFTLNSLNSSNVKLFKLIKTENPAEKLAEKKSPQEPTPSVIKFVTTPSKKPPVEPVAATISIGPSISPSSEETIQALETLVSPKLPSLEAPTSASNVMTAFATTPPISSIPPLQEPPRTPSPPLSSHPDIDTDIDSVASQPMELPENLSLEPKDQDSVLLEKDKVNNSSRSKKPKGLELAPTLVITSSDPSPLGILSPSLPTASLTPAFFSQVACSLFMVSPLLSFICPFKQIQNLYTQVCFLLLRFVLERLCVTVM
# Outline: as §1
# ETV2 = molecular target: T4, ETV2 (Homo sapiens, UniProt O00321 1-342); conditions: protein: recombinant; tags: N-terminal GST; dsDNA, one strand shown
# T4 sequence: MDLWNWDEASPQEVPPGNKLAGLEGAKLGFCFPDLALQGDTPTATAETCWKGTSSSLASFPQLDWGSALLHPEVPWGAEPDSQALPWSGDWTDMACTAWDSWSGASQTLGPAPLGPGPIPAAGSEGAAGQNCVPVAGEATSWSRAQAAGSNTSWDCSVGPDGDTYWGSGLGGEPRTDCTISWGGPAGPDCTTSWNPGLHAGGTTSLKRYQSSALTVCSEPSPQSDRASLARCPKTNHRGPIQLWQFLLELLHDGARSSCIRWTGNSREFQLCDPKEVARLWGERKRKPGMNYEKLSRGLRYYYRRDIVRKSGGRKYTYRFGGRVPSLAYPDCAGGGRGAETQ
# Outline: as §1
# ELF3 = molecular target: T5, ELF3 (Homo sapiens, UniProt P78545 1-371); conditions: protein: recombinant; tags: N-terminal GST; dsDNA, one strand shown
# T5 sequence: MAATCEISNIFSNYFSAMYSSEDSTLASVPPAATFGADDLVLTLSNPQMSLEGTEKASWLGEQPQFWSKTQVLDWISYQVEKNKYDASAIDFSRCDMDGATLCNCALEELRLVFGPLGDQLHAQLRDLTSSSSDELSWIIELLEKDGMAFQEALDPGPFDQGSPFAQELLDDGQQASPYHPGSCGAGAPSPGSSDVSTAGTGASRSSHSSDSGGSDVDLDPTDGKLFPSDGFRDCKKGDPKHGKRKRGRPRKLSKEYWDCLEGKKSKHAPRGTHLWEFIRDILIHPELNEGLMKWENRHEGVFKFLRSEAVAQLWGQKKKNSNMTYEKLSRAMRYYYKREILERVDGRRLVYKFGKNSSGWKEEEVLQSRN
# Outline: as §1
# CRX = CRX (Homo sapiens, UniProt O43186 1-299); conditions: protein: recombinant; tags: N-terminal GST; dsDNA, one strand shown
# Chain of CRX (O43186 whole entry): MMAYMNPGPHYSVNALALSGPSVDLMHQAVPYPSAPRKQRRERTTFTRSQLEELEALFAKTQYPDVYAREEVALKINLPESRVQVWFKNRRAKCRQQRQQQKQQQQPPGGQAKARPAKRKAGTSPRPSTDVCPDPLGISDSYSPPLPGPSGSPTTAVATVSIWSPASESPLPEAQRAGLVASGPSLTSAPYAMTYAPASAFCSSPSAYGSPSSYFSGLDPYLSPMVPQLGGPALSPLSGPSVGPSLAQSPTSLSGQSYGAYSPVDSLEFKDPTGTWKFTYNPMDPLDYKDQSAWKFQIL
# Outline: as §1
# ETV1 = ETV1 (Homo sapiens, UniProt P50549 1-477); conditions: protein: recombinant; tags: N-terminal GST; dsDNA, one strand shown
# Chain of ETV1 (P50549 whole entry): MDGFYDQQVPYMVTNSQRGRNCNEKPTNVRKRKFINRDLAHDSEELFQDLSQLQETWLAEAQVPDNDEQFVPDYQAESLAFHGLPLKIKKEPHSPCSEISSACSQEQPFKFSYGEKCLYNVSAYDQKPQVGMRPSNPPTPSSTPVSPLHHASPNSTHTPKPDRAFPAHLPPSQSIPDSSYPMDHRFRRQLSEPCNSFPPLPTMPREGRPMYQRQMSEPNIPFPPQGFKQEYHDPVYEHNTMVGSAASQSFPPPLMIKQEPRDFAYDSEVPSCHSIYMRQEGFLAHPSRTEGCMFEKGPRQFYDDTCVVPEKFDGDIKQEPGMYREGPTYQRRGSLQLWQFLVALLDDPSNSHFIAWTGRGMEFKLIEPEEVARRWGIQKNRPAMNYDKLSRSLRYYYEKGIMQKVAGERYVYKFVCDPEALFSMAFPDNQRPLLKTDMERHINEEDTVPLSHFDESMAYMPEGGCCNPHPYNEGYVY
# Outline: as §1
# ERF = molecular target: T6, ERF (Homo sapiens, UniProt P50548 1-548); conditions: protein: recombinant; tags: N-terminal GST; dsDNA, one strand shown
# T6 sequence: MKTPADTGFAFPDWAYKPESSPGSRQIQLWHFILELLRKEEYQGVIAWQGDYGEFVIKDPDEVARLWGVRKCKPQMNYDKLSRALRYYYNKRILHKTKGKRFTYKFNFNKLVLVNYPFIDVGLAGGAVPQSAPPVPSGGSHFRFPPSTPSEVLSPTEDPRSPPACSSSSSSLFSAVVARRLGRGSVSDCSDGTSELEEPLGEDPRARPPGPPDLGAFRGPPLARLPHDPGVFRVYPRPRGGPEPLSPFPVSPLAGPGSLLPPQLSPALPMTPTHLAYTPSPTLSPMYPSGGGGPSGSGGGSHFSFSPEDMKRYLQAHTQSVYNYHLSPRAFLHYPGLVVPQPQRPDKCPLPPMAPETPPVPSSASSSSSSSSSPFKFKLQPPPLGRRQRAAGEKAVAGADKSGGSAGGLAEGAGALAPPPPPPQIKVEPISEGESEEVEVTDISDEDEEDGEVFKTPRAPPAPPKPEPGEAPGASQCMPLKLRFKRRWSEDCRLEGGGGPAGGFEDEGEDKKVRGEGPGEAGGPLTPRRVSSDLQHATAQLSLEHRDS
# Outline: as §1
# ETV3L = molecular target: T7, ETV3L (Homo sapiens, UniProt Q6ZN32 1-361); conditions: protein: recombinant; tags: N-terminal GST; dsDNA, one strand shown
# T7 sequence: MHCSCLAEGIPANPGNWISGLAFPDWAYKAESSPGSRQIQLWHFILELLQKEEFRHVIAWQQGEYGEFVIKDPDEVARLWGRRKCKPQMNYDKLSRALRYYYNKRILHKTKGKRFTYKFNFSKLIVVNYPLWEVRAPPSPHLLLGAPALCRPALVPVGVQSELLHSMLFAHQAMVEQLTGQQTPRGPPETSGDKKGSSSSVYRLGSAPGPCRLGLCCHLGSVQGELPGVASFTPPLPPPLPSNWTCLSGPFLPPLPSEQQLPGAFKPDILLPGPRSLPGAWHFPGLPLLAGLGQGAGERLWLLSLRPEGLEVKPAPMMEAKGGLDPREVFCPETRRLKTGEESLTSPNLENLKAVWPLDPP
# Outline: as §1
# ETS2 = molecular target: T8, ETS2 (Homo sapiens, UniProt P15036 1-469); conditions: protein: recombinant; tags: N-terminal GST; dsDNA, one strand shown
# T8 sequence: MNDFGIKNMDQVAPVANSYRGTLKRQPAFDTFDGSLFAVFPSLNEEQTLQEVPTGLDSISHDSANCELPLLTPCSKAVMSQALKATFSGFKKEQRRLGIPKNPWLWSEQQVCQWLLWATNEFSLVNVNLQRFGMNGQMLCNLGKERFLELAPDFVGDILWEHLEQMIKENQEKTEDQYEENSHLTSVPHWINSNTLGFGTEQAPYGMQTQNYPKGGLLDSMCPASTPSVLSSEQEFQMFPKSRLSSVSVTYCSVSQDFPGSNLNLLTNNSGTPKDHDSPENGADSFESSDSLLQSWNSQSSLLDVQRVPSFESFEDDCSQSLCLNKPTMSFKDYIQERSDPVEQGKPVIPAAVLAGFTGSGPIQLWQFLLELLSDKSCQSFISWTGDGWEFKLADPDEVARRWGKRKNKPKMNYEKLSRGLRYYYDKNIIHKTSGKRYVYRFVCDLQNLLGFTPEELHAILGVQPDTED
# Outline: as §1
# SPDEF = molecular target: T9, SPDEF (Homo sapiens, UniProt O95238 1-335); conditions: protein: recombinant; tags: N-terminal GST; dsDNA, one strand shown
# T9 sequence: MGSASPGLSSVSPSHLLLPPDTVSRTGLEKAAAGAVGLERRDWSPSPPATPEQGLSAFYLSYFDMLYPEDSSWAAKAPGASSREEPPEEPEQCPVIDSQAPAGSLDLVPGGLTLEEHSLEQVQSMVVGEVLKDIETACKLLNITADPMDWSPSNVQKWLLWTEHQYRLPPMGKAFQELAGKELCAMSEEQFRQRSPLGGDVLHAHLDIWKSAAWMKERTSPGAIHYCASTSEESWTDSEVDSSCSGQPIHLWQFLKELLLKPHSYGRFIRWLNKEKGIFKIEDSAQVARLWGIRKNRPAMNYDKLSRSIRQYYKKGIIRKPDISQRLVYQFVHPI
# Outline: as §1
# ETV7 = molecular target: T10, ETV7 (Homo sapiens, UniProt Q9Y603 1-341); conditions: protein: recombinant; tags: N-terminal GST; dsDNA, one strand shown
# T10 sequence: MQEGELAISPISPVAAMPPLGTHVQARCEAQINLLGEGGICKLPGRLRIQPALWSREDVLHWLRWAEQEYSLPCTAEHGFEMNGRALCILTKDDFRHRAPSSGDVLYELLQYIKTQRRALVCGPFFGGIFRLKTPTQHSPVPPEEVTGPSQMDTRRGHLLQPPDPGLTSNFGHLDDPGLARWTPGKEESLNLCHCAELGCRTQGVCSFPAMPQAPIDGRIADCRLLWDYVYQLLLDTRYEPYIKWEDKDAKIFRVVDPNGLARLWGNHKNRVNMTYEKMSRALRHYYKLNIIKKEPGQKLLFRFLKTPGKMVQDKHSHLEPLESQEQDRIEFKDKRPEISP
# Outline: as §1
# ELF5 = molecular target: T11, ELF5 (Homo sapiens, UniProt Q9UKW6-2 1-255); conditions: protein: recombinant; tags: N-terminal GST; dsDNA, one strand shown
# T11 sequence: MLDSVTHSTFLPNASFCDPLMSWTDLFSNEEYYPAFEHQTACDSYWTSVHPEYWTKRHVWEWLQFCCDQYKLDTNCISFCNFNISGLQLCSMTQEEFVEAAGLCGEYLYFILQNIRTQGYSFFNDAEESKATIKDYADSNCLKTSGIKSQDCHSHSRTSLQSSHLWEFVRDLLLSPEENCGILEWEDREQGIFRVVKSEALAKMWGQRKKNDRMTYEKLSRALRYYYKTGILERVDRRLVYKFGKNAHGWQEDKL
# Outline: as §1
# ETV3 = molecular target: T12, ETV3 (Homo sapiens, UniProt P41162-2 1-143); conditions: protein: recombinant; tags: N-terminal GST; dsDNA, one strand shown
# T12 sequence: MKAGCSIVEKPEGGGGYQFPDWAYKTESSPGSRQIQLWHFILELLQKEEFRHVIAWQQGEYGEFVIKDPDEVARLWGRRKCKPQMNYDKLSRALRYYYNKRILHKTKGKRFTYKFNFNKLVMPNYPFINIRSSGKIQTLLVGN
# Outline: as §1
# ETV6 = ETV6 (Homo sapiens, UniProt P41212 1-452); conditions: protein: recombinant; tags: N-terminal GST; dsDNA, one strand shown
# Chain of ETV6 (P41212 whole entry): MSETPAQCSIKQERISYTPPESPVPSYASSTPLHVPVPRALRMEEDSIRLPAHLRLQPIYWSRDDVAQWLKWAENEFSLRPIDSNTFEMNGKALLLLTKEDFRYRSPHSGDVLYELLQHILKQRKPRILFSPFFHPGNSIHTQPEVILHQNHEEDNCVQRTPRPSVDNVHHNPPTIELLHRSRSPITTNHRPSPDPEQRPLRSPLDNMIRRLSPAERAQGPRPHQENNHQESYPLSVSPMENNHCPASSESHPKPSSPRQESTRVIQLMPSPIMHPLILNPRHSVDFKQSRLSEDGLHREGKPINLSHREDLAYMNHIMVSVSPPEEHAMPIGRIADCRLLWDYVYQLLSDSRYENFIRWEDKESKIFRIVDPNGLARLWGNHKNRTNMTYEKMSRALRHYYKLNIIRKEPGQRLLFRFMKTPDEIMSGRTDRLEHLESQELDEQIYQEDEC
# Outline: as §1
sequence,measurement,setting,value
CACGCT,binding signal,FEV,"1.32 fold enrichment (6-mer frequency, TF over GST control)"
same,binding signal,ETV5,"1.34 fold enrichment (6-mer frequency, TF over GST control)"
same,binding signal,HSF1,"1.19 fold enrichment (6-mer frequency, TF over GST control)"
same,binding signal,SPIC,"1.23 fold enrichment (6-mer frequency, TF over GST control)"
same,binding signal,ELF4,"1.43 fold enrichment (6-mer frequency, TF over GST control)"
same,binding signal,ELK4,"1.36 fold enrichment (6-mer frequency, TF over GST control)"
same,binding signal,ETV2,"1.27 fold enrichment (6-mer frequency, TF over GST control)"
same,binding signal,ELF3,"1.4 fold enrichment (6-mer frequency, TF over GST control)"
same,binding signal,CRX,"1.17 fold enrichment (6-mer frequency, TF over GST control)"
same,binding signal,ETV1,"1.34 fold enrichment (6-mer frequency, TF over GST control)"
same,binding signal,ERF,"1.35 fold enrichment (6-mer frequency, TF over GST control)"
same,binding signal,ETV3L,"1.37 fold enrichment (6-mer frequency, TF over GST control)"
same,binding signal,ETS2,"1.31 fold enrichment (6-mer frequency, TF over GST control)"
same,binding signal,SPDEF,"1.35 fold enrichment (6-mer frequency, TF over GST control)"
same,binding signal,ETV7,"1.36 fold enrichment (6-mer frequency, TF over GST control)"
same,binding signal,ELF5,"1.25 fold enrichment (6-mer frequency, TF over GST control)"
same,binding signal,ETV3,"1.37 fold enrichment (6-mer frequency, TF over GST control)"
same,binding signal,ETV6,"1.34 fold enrichment (6-mer frequency, TF over GST control)"
